Assay results published in PubChem BioAssay (NCATS).
“And” between values parts separate entries of the source, which are not always exact repeats. Equal values may be shown once. Inconclusive results are not listed. Unmarked numbers belong to inactive results. The source made the active and inactive calls. Unless noted, calls follow the shape of the dose curve; as a rule, active = well fitted curve in the direction sought with a large enough effect; inconclusive = small, poorly fitted or top-dose-only effect, or another doubt; inactive = no such curve, though single readings can be large; an effect the other way counts as inactive or inconclusive.

system: not listed separately; assay: Primary qHTS for small molecule stabilizers of the endoplasmic reticulum resident proteome: Secreted ER Calcium Modulated Protein (SERCaMP) assay (AID 1508630); details: SH-SY5Y GLuc-SERCaMP (Gaussia luciferase released on ER calcium loss) secretion, thapsigargin, luminescence; series mostly up to 38.4 µM; activity change, negative = inhibition: at the top concentration; also: % is scaled to controls: 0 for no effect and ±100 for the full control effect
Procedure, shortened: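 The SH-SY5Y reporter protocol was run at 3 concentrations up to 38.3 uM (primary) or 11 concentrations (follow-up): 16 h compound, 100 nM thapsigargin for 4 h, then extracellular luciferase luminescence.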

Row | Structure (SMILES) | Potency | activity change, negative = inhibition
1 | CCC(CC)(CC(=O)Nc1cccc(/C=C/c2nc(C3CCC3)cs2)c1)C(=O)O | inactive | –
2 | CCN(CC)CCOc1ccc2c(c1)C(=O)c1cc(OCCN(CC)CC)ccc1-2 | inactive | –
3 | CNCCCCOc1ccccc1Cc1ccccc1 | inactive | –
4 | O=C(O)CCC(=O)Nc1ccc(S(=O)(=O)Nc2nccs2)cc1 | – | -8.1%
5 | C#C[C@]1(O)CC[C@H]2[C@@H]3CCc4cc(OC)ccc4[C@H]3CC[C@@]21C | – | -14.5%
6 | CN1CCc2cccc3c2[C@H]1Cc1ccc(O)c(O)c1-3 | – | -25.1%
7 | CCCCCCCCNC(C)C(O)c1ccc(SC(C)C)cc1 (stereo not given) | – | 82.1%
8 | c1ccc(CC2=NCCN2)cc1 | – | -3.56%
9 | CCN(CC)CCNc1ccc(CO)c2sc3ccccc3c(=O)c12 | – | 107%
10 | COc1cc([C@H]2Oc3cc([C@H]4Oc5cc(O)cc(O)c5C(=O)[C@@H]4O)ccc3O[C@@H]2CO)ccc1O | – | -19.9%
11 | CN(C)CCOC(=O)C(c1ccccc1)C1(O)CCCC1 (stereo not given) | – | -32.9%
12 | Cc1ccc(-c2ncc(Cl)cc2-c2ccc(S(C)(=O)=O)cc2)cn1 | – | 12.3%
13 | COc1ccc2c(c1)c1c3n2CCN(C)C3=NCC1 | – | -21.9%
14 | COc1ccc(C(=O)c2ccccc2O)c(O)c1 | – | -13.3%
15 | CC(=O)Nc1ncc([N+](=O)[O-])s1 | – | -22.7%
16 | CC[C@]12CCCN3CCc4c(n(c5ccccc45)C(=O)C1)[C@@H]32 | – | 37.6%
17 | CC(CNC1CCCCC1)OC(=O)c1ccccc1 (stereo not given) | – | 39%
18 | CCOC(=O)C(C#N)=C(c1ccccc1)c1ccccc1 | – | 12.4%
19 | COc1ccc(-c2cc(C(F)F)nn2-c2ccc(S(N)(=O)=O)cc2)cc1F | – | 28.7%
20 | N/C(=N\N=C\c1ccc(Cl)cc1)N/N=C/c1ccc(Cl)cc1 | – | 82.3%
21 | C#C[C@]1(O)CC[C@H]2[C@@H]3[C@H](C)CC4=C(CCC(=O)C4)[C@H]3CC[C@@]21C | – | -12%
22 | CC(C)(C)NC[C@H](O)COc1cccc2c1CCCC2=O | – | 21.5%

system: not listed separately; assay: A High-Content qHTS Against Drug Library for the Identification of Small Molecules that Inhibit DYT1 Early Onset Primary Dystonia-Associated Cell Pathology (AID 1645839; calls by dose curve); details: HEK293 Flp-In EGFP-delE TorsinA, punctate imaging, 48 h; series mostly up to 46.1 µM; % pathology change, negative = correction: at the top concentration
Procedure, shortened: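 High-content imaging quantified EGFP-TorsinA mislocalization in HEK293-derived cells inducibly expressing DYT1 mutant torsinA, after 48 h exposure to compound given together with tetracycline induction. Cell count served as a toxicity channel alongside %pathology.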

Row | Structure (SMILES) | % pathology change, negative = correction
23 | CC(=O)O[C@H]1C[C@@H]2CC[C@@H]3[C@H](CC[C@@]4(C)[C@H]3C[C@H]([N+]3(C)CCCCC3)[C@@H]4OC(C)=O)[C@@]2(C)C[C@@H]1N1CCCCC1 | 1.55%
24 | CC1=C(C(=O)O)N2C(=O)[C@@H](NC(=O)[C@H](N)c3ccccc3)[C@H]2SC1 | 6.19%
25 | NS(=O)(=O)c1cc2c(cc1Cl)NC(CC1CCCC1)NS2(=O)=O (stereo not given) | -18.4%
26 | NC(=S)N/N=C/c1cccnc1 | -4.03%
27 | Cc1ccccc1OCC(O)CO (stereo not given) | 4.1%
28 | Nc1nc(N)c(-c2ccccc2)s1 | 3.49%
29 | O=C(O)CCC(=O)Nc1ccc(S(=O)(=O)Nc2nccs2)cc1 | 2.1%
30 | CN(C)CCOC(=O)C(c1ccccc1)C1(O)CCCC1 (stereo not given) | 4.21%
31 | Cc1ccc(-c2ncc(Cl)cc2-c2ccc(S(C)(=O)=O)cc2)cn1 | -4.47%
32 | COc1ccc2c(c1)c1c3n2CCN(C)C3=NCC1 | 11%
33 | COc1ccc(C(=O)c2ccccc2O)c(O)c1 | -22.2%
34 | CC(=O)Nc1ncc([N+](=O)[O-])s1 | -4.54%
35 | CC(CNC1CCCCC1)OC(=O)c1ccccc1 (stereo not given) | 4.79%
36 | C#C[C@]1(O)CC[C@H]2[C@@H]3[C@H](C)CC4=C(CCC(=O)C4)[C@H]3CC[C@@]21C | -22.1%
37 | CC(C)(C)NC[C@H](O)COc1cccc2c1CCCC2=O | -1.74%

target: Cytochrome P450 2D6 (Homo sapiens) (UniProt P10635); assay: Cytochrome P450 family 2 subfamily D member 6 (CYP2D6) small molecule antagonists: luciferase biochemical (cell-free) qHTS assay (AID 1645840; active = well fitted curve in the direction sought with a large enough effect in the repeat runs; an effect the other way counts as inactive or inconclusive; also: nearly all actives have a fitted effect of over 55% in size; also: potency is read from the fitted curve at half-maximal effect; as to activity change, negative = inhibition: % is scaled to controls: 0 for no effect and ±100 for the full control effect); details: P450-Glo CYP2D6 enzyme, luciferin luminescence, 1 h; series mostly up to 57.4 µM; activity change, negative = inhibition: at the top concentration
Procedure, shortened: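 P450-Glo CYP2D6 system: proluciferin substrate converted by enzyme to luciferin, read by luminescence proportional to activity. Enzyme-substrate mix with compound 10 min at room temperature, then NADPH regeneration 1 h before detection reagent.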

Cytochrome P450 2D6 (Homo sapiens), sequence (P10635 whole entry, looked up): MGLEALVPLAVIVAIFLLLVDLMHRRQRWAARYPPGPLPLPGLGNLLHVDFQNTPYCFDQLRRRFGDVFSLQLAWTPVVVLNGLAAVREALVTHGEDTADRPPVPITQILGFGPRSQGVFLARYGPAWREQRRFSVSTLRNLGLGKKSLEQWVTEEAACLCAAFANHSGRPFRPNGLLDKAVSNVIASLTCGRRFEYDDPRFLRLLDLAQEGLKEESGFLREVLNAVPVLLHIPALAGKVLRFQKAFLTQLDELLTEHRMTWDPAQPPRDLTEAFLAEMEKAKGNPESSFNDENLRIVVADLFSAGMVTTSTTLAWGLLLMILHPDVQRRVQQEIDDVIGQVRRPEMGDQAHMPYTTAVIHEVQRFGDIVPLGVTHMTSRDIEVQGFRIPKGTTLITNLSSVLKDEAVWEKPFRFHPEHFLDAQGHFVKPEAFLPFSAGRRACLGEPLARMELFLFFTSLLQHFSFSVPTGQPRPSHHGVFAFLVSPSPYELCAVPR

Row | Structure (SMILES) | Potency | activity change, negative = inhibition
38 | CCCCCCCCCCCCCC[N+](C)(C)Cc1ccccc1 | 347 nM (active) | –
39 | C[C@H]1O[C@@H](O[C@H]2CC[C@@]3(C)[C@H](CC[C@@H]4[C@@H]3C[C@@H](O)[C@]3(C)[C@@H](C5=CC(=O)OC5)CC[C@]43O)C2)C[C@H](O)[C@@H]1O[C@H]1C[C@H](O)[C@H](O[C@H]2C[C@H](O)[C@H](O[C@@H]3O[C@H](CO)[C@@H](O)[C@H](O)[C@H]3O)[C@@H](C)O2)[C@@H](C)O1 | – | 5.72%
40 | CCCCCN=C(N)N/N=C/c1c[nH]c2ccc(OC)cc12 | 219 nM (active) | –
41 | C#C[C@]1(OC(C)=O)CC[C@H]2[C@@H]3CCC4=C/C(=N/O)CC[C@@H]4[C@H]3CC[C@@]21CC | 2680 nM (active) | –
42 | CCN(CC)CCOc1ccccc1C(=O)CCc1ccccc1 | 110 nM (active) | –
43 | Oc1c(Cl)cc(Cl)c(Cl)c1Cc1c(O)c(Cl)cc(Cl)c1Cl | 13800 nM (active) | –
44 | CCOC(=O)c1ccc(N)cc1 | – | 0.695%
45 | CCC(CC)(CC(=O)Nc1cccc(/C=C/c2nc(C3CCC3)cs2)c1)C(=O)O | – | -15.5%
46 | CCN(CC)CCOc1ccc2c(c1)C(=O)c1cc(OCCN(CC)CC)ccc1-2 | – | -11%
47 | CNCCCCOc1ccccc1Cc1ccccc1 | 692 nM (active) | –
48 | C#C[C@]1(O)CC[C@H]2[C@@H]3CCc4cc(OC)ccc4[C@H]3CC[C@@]21C | – | -6.77%
49 | CCCCCCCCNC(C)C(O)c1ccc(SC(C)C)cc1 (stereo not given) | 1.38 µM (active) and 8.49 µM (active) | –
50 | CCN(CC)CCNc1ccc(CO)c2sc3ccccc3c(=O)c12 | 4360 nM (active) | –
51 | COc1cc([C@H]2Oc3cc([C@H]4Oc5cc(O)cc(O)c5C(=O)[C@@H]4O)ccc3O[C@@H]2CO)ccc1O | – | -9.7%
52 | CC[C@]12CCCN3CCc4c(n(c5ccccc45)C(=O)C1)[C@@H]32 | 87.1 nM (active) | –
53 | CCOC(=O)C(C#N)=C(c1ccccc1)c1ccccc1 | – | -2.09%
54 | COc1ccc(-c2cc(C(F)F)nn2-c2ccc(S(N)(=O)=O)cc2)cc1F | 5490 nM (active) | –
55 | N/C(=N\N=C\c1ccc(Cl)cc1)N/N=C/c1ccc(Cl)cc1 | 15500 nM (active) | –
